Screens (PubChem BioAssay)
Most compounds without a hit are left out; they make up all but 0.83% or so of the library.
S1P3 antagonist = blocks the human S1P3 receptor | inhibition, % at 4.98 µM | CHO S1P3 NFAT-BLA reporter, FRET fluorescence, antagonist mode | hit rate 0.27% among 170,000 | Q99500 | AID 485;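 active = inhibition above the plate cutoff, the mean inhibition of test wells on that plate plus 3 SD, cut at about 28% in these data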;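 note: cells challenged with S1P at its EC80 of 0.8 µM; blue over green emission ratio from cleaved BLA substrate after 4 h stimulation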
Hsp70 act = switches on Hsp70 transcription | hit rate 0.04% among 200,000 | activation, % at 10 µM | HeLa Hsp70 promoter luciferase reporter, luminescence; scaled: vehicle 0, proteasome-inhibitor control 100% | AID 1203;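 active = activation above the mean across all tested compounds plus 3 SD, cutoff set per campaign, cut at about 5.5% in these data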
S1P4 antag = antagonists of human S1P4 receptor. S1P4-expressing cells, antagonist mode, reporter read-out. hit rate 0.26% among 220,000. inhibition, % at 4.98 µM; in the data active = inhibition above about 29%
S1P4 agonist = activates the human S1P4 receptor | hit rate 0.35% among 220,000 | S1P4-expressing cell line, agonist reporter assay | activation, % at 4.98 µM; in the data active = activation above about 11%
Pf gamet viab = P. falciparum stage V gametocyte viability inhibition | P. falciparum stage V gametocytes, ATP luminescence, 24 h | inhibition, % at 10.9 µM | hit rate 0.065% among 150,000 | AID 743093;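 active = inhibition above the mean plus 3 SD of compounds within the control limits, set per campaign, cut at about 38% in these data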
S1P4 agonist cf = confirmation of human S1P4 receptor agonists; hit rate 7% among 740; activation, % at 4.98 µM; S1P4 agonist cell-based reporter assay; shares compounds with S1P4 agonist; in the data active = activation above about 12%
S1P1 ag = counter-screen for S1P4 agonists: agonists of human S1P1 | shares compounds with S1P4 agonist | S1P1 agonist cell-based assay, activation | activation, % at 4.98 µM | hit rate 4% among 740; in the data active = activation above about 21%
Target sequence (P21453 whole entry, looked up): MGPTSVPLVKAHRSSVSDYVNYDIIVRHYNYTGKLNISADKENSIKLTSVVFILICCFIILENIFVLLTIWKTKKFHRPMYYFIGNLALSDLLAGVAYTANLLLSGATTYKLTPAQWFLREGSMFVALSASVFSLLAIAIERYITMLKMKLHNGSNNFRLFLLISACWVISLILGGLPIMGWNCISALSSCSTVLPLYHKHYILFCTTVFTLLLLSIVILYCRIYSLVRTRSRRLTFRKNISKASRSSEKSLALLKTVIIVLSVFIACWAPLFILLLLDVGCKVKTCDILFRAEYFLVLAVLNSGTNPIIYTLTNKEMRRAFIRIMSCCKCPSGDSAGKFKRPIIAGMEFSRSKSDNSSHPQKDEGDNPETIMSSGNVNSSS
Hits are given with their value.

What do the screens show for `CC(C(=O)Nc1ccccc1)N(C)CCOc1ccc(Br)cc1` (configuration not stated)?
S1P3 antagonist: inactive; Hsp70 act: inactive; S1P4 antag: inactive; S1P4 agonist: inactive; Pf gamet viab: inactive

How did Cc1cccn2cc(-c3ccc(S(=O)(=O)N4CCOCC4)cc3)nc12 do in these assays?
S1P3 antagonist: inactive; Hsp70 act: inactive; S1P4 antag: inactive; S1P4 agonist: inactive; Pf gamet viab: inactive

Results for CN(C)c1ccc(/C=C(/C(=O)c2ccc(Cl)cc2Cl)n2cncn2)cc1 ?
S1P3 antagonist: inactive; Hsp70 act: inactive; S1P4 antag: inactive; S1P4 agonist: inactive

Results for c1ccc2c(c1)N1CCCN=C1N2CCN1CCCCC1 ?
S1P3 antagonist: inactive; Hsp70 act: inactive; S1P4 antag: inactive; S1P4 agonist: 18; Pf gamet viab: inactive; S1P4 agonist cf: inactive; S1P1 ag: inactive

What do the screens show for `O=C(CNC(=S)N(Cc1ccccc1)Cc1cccnc1)NCCN1CCOCC1`?
S1P3 antagonist: inactive; Hsp70 act: inactive; S1P4 antag: inactive; S1P4 agonist: inactive

Results for CC(C)OCCCNC(=O)NC(=O)c1ccc(Cl)cc1 ?
S1P3 antagonist: inactive; Hsp70 act: inactive; S1P4 antag: inactive; S1P4 agonist: inactive; Pf gamet viab: inactive

How did CC1CCCCN1C(=O)COc1ccccc1F (configuration not stated) do in these assays?
S1P3 antagonist: inactive; Hsp70 act: inactive; S1P4 antag: inactive; S1P4 agonist: 13; Pf gamet viab: inactive; S1P4 agonist cf: inactive; S1P1 ag: inactive

How did CSc1ncccc1C(=O)OCC(=O)Nc1ccc(S(=O)(=O)N2CCCC2)cc1 do in these assays?
S1P3 antagonist: inactive; Hsp70 act: inactive; S1P4 antag: inactive; S1P4 agonist: 58; S1P4 agonist cf: inactive; S1P1 ag: inactive

What do the screens show for `C/C(=N\N1CCN(Cc2ccc(Cl)cc2)CC1)c1ccc(F)cc1`?
S1P3 antagonist: inactive; S1P4 antag: inactive; S1P4 agonist: 75; Pf gamet viab: inactive; S1P4 agonist cf: inactive; S1P1 ag: inactive

How did CC(C)(C)C(=O)Cn1c(=O)n(-c2ccc(F)cc2F)c(=O)c2sccc21 do in these assays?
S1P3 antagonist: inactive; Hsp70 act: inactive; S1P4 antag: inactive; S1P4 agonist: 95; Pf gamet viab: inactive; S1P4 agonist cf: inactive; S1P1 ag: inactive

Results for COCCNC(=O)c1ccc2c(=O)n(Cc3ccco3)c(SCC(=O)NC3CCCC3)nc2c1 ?
Hsp70 act: inactive; S1P4 antag: inactive; S1P4 agonist: 12; Pf gamet viab: inactive; S1P4 agonist cf: inactive; S1P1 ag: inactive

How did O=S(=O)(c1ccccc1)c1ccc(C(F)(F)F)cn1 do in these assays?
S1P3 antagonist: inactive; Hsp70 act: inactive; S1P4 antag: inactive; S1P4 agonist: 35; Pf gamet viab: inactive; S1P4 agonist cf: inactive; S1P1 ag: inactive

How did Cc1cc2c(N=NC(=O)C3CC3c3ccccc3)c(O)[nH]c2cc1Br (configuration not stated) do in these assays?
S1P3 antagonist: inactive; Hsp70 act: inactive; S1P4 antag: inactive; S1P4 agonist: inactive

Results for O=C1C(Nc2ccccc2)=C(N2CCCCC2)C(=O)c2ccccc21 ?
Hsp70 act: inactive; S1P4 antag: inactive; S1P4 agonist: inactive

Results for CCOc1ccc(Oc2c(/C=N/NC(=O)COc3ccccc3OC)c(C)nn2-c2ccccc2)cc1 ?
S1P3 antagonist: inactive; Hsp70 act: inactive; S1P4 antag: inactive; S1P4 agonist: 22; Pf gamet viab: inactive; S1P4 agonist cf: inactive; S1P1 ag: inactive

Results for Cc1oc(-c2cccc(Cl)c2)nc1CN1CCC(C(=O)NCCCN2CCCC2=O)CC1 ?
S1P3 antagonist: inactive; Hsp70 act: inactive; S1P4 antag: inactive; S1P4 agonist: inactive

Results for Cc1ccc(OCC(=O)N/N=C/c2ccc3c(c2)OCO3)cc1C ?
S1P3 antagonist: inactive; Hsp70 act: inactive; S1P4 antag: inactive; S1P4 agonist: 12; S1P4 agonist cf: inactive; S1P1 ag: inactive

How did CCOC(=O)N/N=C(\C)c1ccc(OC(F)F)cc1OC(F)F do in these assays?
S1P3 antagonist: inactive; Hsp70 act: inactive; S1P4 antag: inactive; S1P4 agonist: inactive; Pf gamet viab: inactive

Results for O=C(O)c1ccc(N/N=C/c2ccc(-c3ccccc3Cl)o2)cc1 ?
S1P3 antagonist: inactive; S1P4 antag: inactive; S1P4 agonist: 11; Pf gamet viab: inactive; S1P4 agonist cf: inactive; S1P1 ag: inactive

What do the screens show for `CC1CC(NC(=O)CCn2c(=O)oc3ccccc32)CC(C)(C)C1` (configuration not stated)?
S1P3 antagonist: inactive; Hsp70 act: inactive; S1P4 antag: inactive; S1P4 agonist: 12; S1P4 agonist cf: inactive; S1P1 ag: inactive

Results for COc1ccc(C2NC(=O)C(C#N)=C(S)N2c2cccc(C)c2)cc1OC (configuration not stated) ?
S1P3 antagonist: inactive; Hsp70 act: inactive; S1P4 antag: inactive; S1P4 agonist: 15; Pf gamet viab: inactive; S1P4 agonist cf: inactive; S1P1 ag: inactive

How did Cc1csc2c(N3CCN(C(=O)Nc4ccc(OC(F)(F)F)cc4)CC3)ncnc12 do in these assays?
S1P3 antagonist: inactive; S1P4 antag: inactive; S1P4 agonist: inactive; Pf gamet viab: inactive

How did Nc1n[nH]c2cc(=O)n(-c3cccc(C(F)(F)F)c3)nc12 do in these assays?
S1P3 antagonist: inactive; Hsp70 act: inactive; S1P4 antag: inactive; S1P4 agonist: 65; Pf gamet viab: inactive; S1P4 agonist cf: inactive; S1P1 ag: inactive

Results for COC(=O)C1=CN(C(C)C)C=C(C(=O)OC)C1c1cccc(OC)c1 ?
S1P3 antagonist: inactive; Hsp70 act: inactive; S1P4 antag: inactive; S1P4 agonist: inactive

Results for COc1ccc(C2=NN(C(=O)CN3CCCC3)C(c3ccc(OC)cc3)C2)cc1 (configuration not stated) ?
S1P3 antagonist: inactive; S1P4 antag: inactive; S1P4 agonist: 40; Pf gamet viab: inactive; S1P4 agonist cf: inactive; S1P1 ag: inactive

What do the screens show for `O=C(N/N=C/c1ccccc1)c1n[nH]c2c1CCCC2`?
S1P3 antagonist: inactive; Hsp70 act: inactive; S1P4 antag: inactive; S1P4 agonist: inactive; Pf gamet viab: inactive

What do the screens show for `OC(c1cc(C(F)(F)F)nc2c(Cl)cc(Cl)cc12)C1CCCCN1` (configuration not stated)?
S1P3 antagonist: inactive; S1P4 antag: inactive; S1P4 agonist: inactive

How did COc1ccccc1N=c1oc2cc(O)ccc2cc1C(=O)NCC1CCCO1 (configuration not stated) do in these assays?
S1P3 antagonist: inactive; Hsp70 act: inactive; S1P4 antag: inactive; S1P4 agonist: 38; Pf gamet viab: inactive; S1P4 agonist cf: inactive; S1P1 ag: inactive

Results for CCCCOc1ccccc1C1C(C(=O)OC)=CN(CC)C=C1C(=O)OC ?
S1P3 antagonist: inactive; Hsp70 act: inactive; S1P4 antag: inactive; S1P4 agonist: 12; S1P4 agonist cf: inactive; S1P1 ag: inactive

Results for CC(C)(C)c1ccc(NC(=O)COC(=O)C2(C)CC2(Cl)Cl)cc1 (configuration not stated) ?
S1P3 antagonist: inactive; Hsp70 act: inactive; S1P4 antag: inactive; S1P4 agonist: inactive; Pf gamet viab: inactive
